Laboratory results published in the supplement of paper PMC7411640.
Structures can show the parent of a compound that is named as a salt.

Test system: MDA-MB-468
Test: phospho-S6 immunofluorescence (DAPI-normalised), per-plate z-score; higher = higher phospho-S6 signal (less pathway suppression)
Details: 24 h
Experimental: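 GPCR-targeted compound library (MedChemExpress HY-L006) tested on MDA-MB-468 PTEN-null TNBC cells in 384-well plates at 0.1, 1 or 10 uM, combined with vehicle, GDC0941 450 nM or lapatinib 1 uM, for 24 h. Phospho-S6 (S240/244) immunofluorescence normalised to DAPI and expressed as a per-plate z-score; values are the mean of biological triplicates.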

Clc1ccc2c(c1)N=C(N1CCNCC1)c1ccccc1N2 [N-Desmethylclozapine] (compound 10 µM)
phospho-S6 immunofluorescence (z-score) (co-treatment: GDC0941 450 nM): -0.56
phospho-S6 immunofluorescence (z-score) (co-treatment: lapatinib 1 uM): -3.16
phospho-S6 immunofluorescence (z-score) (co-treatment: vehicle): -0.88

CCC(=O)OCC(=O)[C@@]1(OC(=O)CC)[C@@H](C)C[C@H]2[C@@H]3CCC4=CC(=O)C=C[C@]4(C)[C@@]3(F)[C@@H](O)C[C@@]21C [Betamethasone dipropionate] (compound 10 µM)
phospho-S6 immunofluorescence (z-score) (co-treatment: GDC0941 450 nM): -0.51
phospho-S6 immunofluorescence (z-score) (co-treatment: lapatinib 1 uM): -0.45
phospho-S6 immunofluorescence (z-score) (co-treatment: vehicle): 0.82

CN1CCc2c(c3ccccc3n2Cc2ccccc2)C1 [Mebhydrolin (napadisylate)] (compound 10 µM)
phospho-S6 immunofluorescence (z-score) (co-treatment: GDC0941 450 nM): -0.29
phospho-S6 immunofluorescence (z-score) (co-treatment: lapatinib 1 uM): -1.06
phospho-S6 immunofluorescence (z-score) (co-treatment: vehicle): 0.64

c1ccc2c(c1)OCC(CN1CCCCC1)O2 (stereo not drawn) [Piperoxan (hydrochloride)] (compound 10 µM)
phospho-S6 immunofluorescence (z-score) (co-treatment: GDC0941 450 nM): 0.28
phospho-S6 immunofluorescence (z-score) (co-treatment: lapatinib 1 uM): 0.61
phospho-S6 immunofluorescence (z-score) (co-treatment: vehicle): 0.8

Cc1nc2n(c(=O)c1CCN1CCC(c3noc4cc(F)ccc34)CC1)CCCC2O (stereo not drawn) [Paliperidone] (compound 10 µM)
phospho-S6 immunofluorescence (z-score) (co-treatment: GDC0941 450 nM): 0.37
phospho-S6 immunofluorescence (z-score) (co-treatment: lapatinib 1 uM): 0.36
phospho-S6 immunofluorescence (z-score) (co-treatment: vehicle): 0.5

OCCOCCN1CCN(C2=Nc3ccccc3Sc3ccccc32)CC1 [Quetiapine (fumarate)] (compound 10 µM)
phospho-S6 immunofluorescence (z-score) (co-treatment: GDC0941 450 nM): -0.84
phospho-S6 immunofluorescence (z-score) (co-treatment: lapatinib 1 uM): 0.29
phospho-S6 immunofluorescence (z-score) (co-treatment: vehicle): -0.03

CC(=O)OCC(=O)[C@@]1(O)[C@H](C)C[C@H]2[C@@H]3CCC4=CC(=O)C=C[C@]4(C)[C@@]3(F)[C@@H](O)C[C@@]21C [Dexamethasone (acetate)] (compound 10 µM)
phospho-S6 immunofluorescence (z-score) (co-treatment: GDC0941 450 nM): 0.07
phospho-S6 immunofluorescence (z-score) (co-treatment: lapatinib 1 uM): 0.45
phospho-S6 immunofluorescence (z-score) (co-treatment: vehicle): 1.18

CC(C)C[C@H](NC(=O)CNC(=O)[C@H](Cc1ccc(O)cc1)NC(=O)[C@H](CO)NC(=O)[C@H](Cc1c[nH]c2ccccc12)NC(=O)[C@H](Cc1cnc[nH]1)NC(=O)[C@@H]1CCC(=O)N1)C(=O)N[C@@H](CCCNC(=N)N)C(=O)N1CCC[C@H]1C(=O)NCC(N)=O [Gonadorelin (acetate)] (compound 10 µM)
phospho-S6 immunofluorescence (z-score) (co-treatment: GDC0941 450 nM): -0.45
phospho-S6 immunofluorescence (z-score) (co-treatment: lapatinib 1 uM): 0.57
phospho-S6 immunofluorescence (z-score) (co-treatment: vehicle): 0.07

CCn1c2ccccc2c2cc(Nc3ccnc(NCCCN4CCOCC4)n3)ccc21 (compound 10 µM)
phospho-S6 immunofluorescence (z-score) (co-treatment: GDC0941 450 nM): -3.59
phospho-S6 immunofluorescence (z-score) (co-treatment: lapatinib 1 uM): -8.74
phospho-S6 immunofluorescence (z-score) (co-treatment: vehicle): -10.3

O=C(O)CCCN1CCC(O[C@@H](c2ccc(Cl)cc2)c2ccccn2)CC1 [Bepotastine (Beslilate)] (compound 10 µM)
phospho-S6 immunofluorescence (z-score) (co-treatment: GDC0941 450 nM): -0.72
phospho-S6 immunofluorescence (z-score) (co-treatment: lapatinib 1 uM): -0.17
phospho-S6 immunofluorescence (z-score) (co-treatment: vehicle): 0.56

COC(=O)[C@H]1[C@H]2C[C@H]3c4[nH]c5ccccc5c4CCN3C[C@H]2CC[C@@H]1O [Rauwolscine (hydrochloride)] (compound 10 µM)
phospho-S6 immunofluorescence (z-score) (co-treatment: GDC0941 450 nM): 0.42
phospho-S6 immunofluorescence (z-score) (co-treatment: lapatinib 1 uM): 0.38
phospho-S6 immunofluorescence (z-score) (co-treatment: vehicle): -0.22

Cc1cc(OCCCS(C)(=O)=O)cc(C)c1-c1cccc(COc2ccc3c(c2)OC[C@H]3CC(=O)O)c1 (compound 10 µM)
phospho-S6 immunofluorescence (z-score) (co-treatment: GDC0941 450 nM): -1.06
phospho-S6 immunofluorescence (z-score) (co-treatment: lapatinib 1 uM): 0.1
phospho-S6 immunofluorescence (z-score) (co-treatment: vehicle): -0.32

CC1(C)O[C@@H]2[C@@H](CO[C@@]3(COS(N)(=O)=O)OC(C)(C)O[C@@H]23)O1 [Topiramate] (compound 10 µM)
phospho-S6 immunofluorescence (z-score) (co-treatment: GDC0941 450 nM): -0.24
phospho-S6 immunofluorescence (z-score) (co-treatment: lapatinib 1 uM): 0.19
phospho-S6 immunofluorescence (z-score) (co-treatment: vehicle): -0.31

CCCCOc1ccc(C(=O)Nc2ccc(F)cc2F)cc1 (compound 10 µM)
phospho-S6 immunofluorescence (z-score) (co-treatment: GDC0941 450 nM): -0.51
phospho-S6 immunofluorescence (z-score) (co-treatment: lapatinib 1 uM): -1.06
phospho-S6 immunofluorescence (z-score) (co-treatment: vehicle): 0.89

CCCCC(=O)N(Cc1ccc(-c2ccccc2-c2nnn[nH]2)cc1)[C@H](C(=O)O)C(C)C.CCOC(=O)[C@H](C)C[C@@H](Cc1ccc(-c2ccccc2)cc1)NC(=O)CCC(=O)O (compound 10 µM)
phospho-S6 immunofluorescence (z-score) (co-treatment: GDC0941 450 nM): 0.23
phospho-S6 immunofluorescence (z-score) (co-treatment: lapatinib 1 uM): 0.37
phospho-S6 immunofluorescence (z-score) (co-treatment: vehicle): 0.21

CN1CCN2c3c(cccc31)[C@@H]1CN(CCCC(=O)c3ccc(F)cc3)CC[C@@H]12 [lumateperone (Tosylate)] (compound 10 µM)
phospho-S6 immunofluorescence (z-score) (co-treatment: GDC0941 450 nM): -3.44
phospho-S6 immunofluorescence (z-score) (co-treatment: lapatinib 1 uM): -3.22
phospho-S6 immunofluorescence (z-score) (co-treatment: vehicle): -5.62

NC1=NCC2c3ccccc3Cc3ccccc3N12 (stereo not drawn) [Epinastine] (compound 10 µM)
phospho-S6 immunofluorescence (z-score) (co-treatment: GDC0941 450 nM): -0.05
phospho-S6 immunofluorescence (z-score) (co-treatment: lapatinib 1 uM): -0.81
phospho-S6 immunofluorescence (z-score) (co-treatment: vehicle): 0.35

COc1ccc(CNC(=O)c2cc(-c3cncc(C)c3)ncc2-c2nccs2)nc1OC (compound 10 µM)
phospho-S6 immunofluorescence (z-score) (co-treatment: GDC0941 450 nM): -0.61
phospho-S6 immunofluorescence (z-score) (co-treatment: lapatinib 1 uM): -0.5
phospho-S6 immunofluorescence (z-score) (co-treatment: vehicle): 0.26

Cc1cncc(CN2CCC(=C3c4ccc(Cl)cc4CCc4cccnc43)CC2)c1 [Rupatadine (Fumarate)] (compound 10 µM)
phospho-S6 immunofluorescence (z-score) (co-treatment: GDC0941 450 nM): -1.47
phospho-S6 immunofluorescence (z-score) (co-treatment: lapatinib 1 uM): -2.09
phospho-S6 immunofluorescence (z-score) (co-treatment: vehicle): -1.45

CCCCC1=NC2(CCCC2)C(=O)N1Cc1ccc(-c2ccccc2-c2nnn[nH]2)cc1 [Irbesartan] (compound 10 µM)
phospho-S6 immunofluorescence (z-score) (co-treatment: GDC0941 450 nM): 0.03
phospho-S6 immunofluorescence (z-score) (co-treatment: lapatinib 1 uM): 0.13
phospho-S6 immunofluorescence (z-score) (co-treatment: vehicle): 0.09

CCN(CC)CCNC(=O)c1cc(Cl)c(N)cc1OC [Metoclopramide] (compound 10 µM)
phospho-S6 immunofluorescence (z-score) (co-treatment: GDC0941 450 nM): -0.3
phospho-S6 immunofluorescence (z-score) (co-treatment: lapatinib 1 uM): 0.63
phospho-S6 immunofluorescence (z-score) (co-treatment: vehicle): -0.11
